What all share (assay): NCI-60 one-dose screen, 48 h (100 = growth as untreated, 0 = no growth, -100 = all killed)
Details in all cases: 10 µM unless noted

Test [1] relates to RPMI-8226 leukemia.
Test [2] deals with OVCAR-8 ovarian.
Test [3] concerns OVCAR-5 ovarian.
Test [4] deals with OVCAR-4 ovarian.
In test [5] the test system is SK-OV-3 ovarian.
The test system of test [6] is IGROV1 ovarian.
The test system of test [7] is OVCAR-3 ovarian.
The test system of test [8] is HS 578T breast.
Test [9] deals with NCI/ADR-RES ovarian.
Test [10] relates to T-47D breast.
Test [11] has as its system BT-549 breast.
Test [12] deals with MDA-MB-435 melanoma.
The test system of test [13] is SW-620 colon.
In test [14] the test system is MCF7 breast.
Test [15] relates to HCT-116 colon.
Test [16] relates to HCC-2998 colon.
The subject of test [17] is KM12 colon.

The panel holds about 83,000 compounds, 20% with a hit somewhere; the sample as a whole holds those more often.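 Percent growth is the endpoint: 0 to 100 indicates growth inhibition (40 means 60% inhibition), 0 means no net growth, and negative values indicate cell death.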 Values without a mark were called inactive. Activity calls are given as the source filed them. Rule for the calls: active = growth percent below 10; inactive = the rest.

The values below come from PubChem BioAssay (NCI).

For the compound `ClC1C2CC(c3ccccc32)C1Cl` (centres undefined), the growth in test [1] is 97.6%; in [2], 113%; in test [3] it was 102%; in [4] it was 112%; in test [5], 115%; in [6], 118%. Also, the growth is 113% in test [7]; 113% in test [8]; 106% in test [9]; 103% in test [10]; 102% in test [11]; 120% in test [12]. In addition, the growth was 110% in test [13]; 103% in [14]; 105% in [15]; 110% in [16]; 116% in test [17].

Take `C[n+]1ccc(C#N)c2ccccc21`: the growth in [1] was 94.6%; in test [2], 111%; in test [3], 103%; in test [4], 64.7%; in test [5] it was 98.2%; in test [6], 70.5%. The growth was 4.02% (active) in test [7]; 108% in [8]; 101% in test [9]; 88.8% in [10]; 102% in [11]; 95.8% in [12]. For the same compound, the growth in test [13] is 90.6%; in test [14], 87.5%; in [15] it was 80%; in test [16], 114%; in test [17], 100%.

With `CCOc1cc(-c2ccc[nH]2)[nH]c1/C=C1\N=C(C)C(C(=O)OC)=C1C`, the growth was -40.5% (active) in test [1]; -45.8% (active) in [2]; -67.6% (active) in test [3]; -38.6% (active) in [4]; -63.7% (active) in test [5]; -45% (active) in test [6]. The growth is -89.2% (active) in test [7]; -23.3% (active) in test [8]; -58.7% (active) in test [9]; -63.8% (active) in test [10]; -43.3% (active) in test [11]; -70.8% (active) in test [12]. Also, the growth is -72.9% (active) in test [13]; -91.3% (active) in test [14]; -60.2% (active) in [15]; -87% (active) in test [16]; -85.3% (active) in test [17].

Take `CN(C)c1nc(N)nc(Cn2c(-c3nonc3N)nc3ccccc32)n1`: the growth is 87.9% in [1]; 91.9% in [2]; 90.6% in test [3]; 87.8% in test [4]; 88.8% in test [5]; 95.7% in test [6]. Further, the growth is 98% in test [7]; 77.4% in test [8]; 73.6% in test [9]; 89.7% in test [10]; 91.8% in test [11]; 7.85% (active) in test [12]. Further, the growth was 52.4% in [13]; 66.5% in [14]; 71.5% in test [15]; 82.7% in [16]; 55.4% in test [17].

`COc1ccc(-c2cc(Cc3cccs3)c(=O)n(Cn3cncn3)n2)cc1`: the growth was 98.7% in test [1]; 92.9% in test [2]; 88% in [3]; 98.5% in test [4]; 103% in [5]; 122% in test [6]. The growth in test [7] was 113%; in test [8] it was 106%; in test [9], 101%; in [10], 93.9%; in test [11], 109%; in [12], 106%. Further, the growth was 110% in [13]; 93.2% in test [14]; 101% in [15]; 108% in test [16]; 108% in test [17].

Take `[O-]/[N+](=C\C=C\c1ccccc1)c1ccccc1`: the growth in test [1] is 87.3%; in test [2], 121%; in [3] it was 107%; in test [4] it was 92.1%; in test [5], 110%; in test [6], 113%. Also, the growth in test [7] is 99.9%; in test [8], 130%; in test [9], 103%; in [10] it was 95.6%; in test [11], 109%; in [12], 108%. For the same compound, the growth is 104% in test [13]; 96.3% in test [14]; 102% in test [15]; 103% in test [16]; 100% in test [17].

In the case of `COC(=O)[C@]12CC[C@@H](C)[C@H](C)[C@@H]1C1=CC[C@@H]3[C@@]4(C)C=C(O)C(=O)[C@@]5(C)COC(=C54)C[C@@]3(C)[C@]1(C)CC2`, the growth in [1] was -56.5% (active); in [2], -20.5% (active); in test [3], -26.9% (active); in test [4] it was -39.1% (active); in [5] it was -20.8% (active); in [6] it was -23.5% (active). The growth was -92% (active) in [7]; -18.8% (active) in test [8]; -42.8% (active) in test [9]; -25.8% (active) in test [10]; -66.6% (active) in test [11]; -60.9% (active) in [12]. For the same compound, the growth in test [13] was -65.6% (active); in test [14], -70.5% (active); in test [15] it was -86.4% (active); in [16], -83.3% (active); in test [17] it was -74.2% (active).

Take `COc1cccc2c1O/C(=C\c1c([N+](=O)[O-])ncn1C)C2=O`: the growth in test [1] is -17% (active); in test [2], 94.4%; in [3] it was 108%; in test [4], 106%; in test [5], 93.4%; in test [6], 97.4%. Moreover, the growth in [7] is 106%; in test [8] it was 111%; in [9], 98.1%; in test [10] it was 106%; in test [11] it was 98%; in test [12], 91.6%. Besides, the growth in test [13] was 105%; in test [14] it was 88.4%; in test [15], 83.3%; in [16], 105%; in [17], 105%.

`COc1ccc2c(c1)C(=O)/C(=C/c1ccc([N+](=O)[O-])s1)O2`: the growth was -12% (active) in test [1]; -5.24% (active) in [2]; 32.9% in test [3]; -45% (active) in [4]; 74.6% in [5]; -58.3% (active) in test [6]. Also, the growth in [7] is -35.7% (active); in test [8] it was -6.61% (active); in [9] it was 27.3%; in test [10] it was -49.1% (active); in test [11], -52.9% (active); in [12], -70.4% (active). Besides, the growth in test [13] was -69.7% (active); in test [14], 3% (active); in test [15], -0.508% (active); in [16] it was -6.91% (active); in test [17] it was -19.3% (active).

Consider `C=C(C)[C@@H]1C[C@H](O)Cc2cc(Cl)cc(Cl)c2N1`, for which the growth was 116% in test [1]; 99.6% in test [2]; 81.9% in [3]; 103% in test [4]; 101% in test [5]; 105% in test [6]. For the same compound, the growth was 108% in test [7]; 100% in test [8]; 102% in test [9]; 99.3% in [10]; 105% in test [11]; 105% in test [12]. The growth in test [13] was 105%; in [14], 103%; in test [15], 99.5%; in test [16], 105%; in test [17], 107%.

In the case of `COc1ccc(-c2noc(N)c2-c2cc(OC)c3c(c2)OCO3)cc1`, the growth in [1] is 7.65% (active); in [2] it was 26.6%; in test [3], 61.6%; in test [4], 91.7%; in test [5], 27.6%; in test [6], 44.6%. Also, the growth in test [7] was -9.87% (active); in test [8] it was 21.4%; in [9], 9.7% (active); in test [10], 33.7%; in [11] it was 48%; in [12], -59.3% (active). The growth in test [13] was 17.5%; in [14], 19.1%; in test [15] it was 20%; in test [16] it was 46%; in test [17], 23.9%.

Consider `Cc1ccc(NC(=O)COC(=O)c2ccc(S(=O)(=O)N3CCCCCC3)cc2)cc1`, for which the growth was 97.6% in [1]; 98.8% in test [2]; 84% in test [3]; 105% in test [4]; 79.4% in [5]; 101% in [6]. In addition, the growth in test [7] is 106%; in test [8] it was 113%; in test [9], 105%; in test [10] it was 5.22% (active); in [11] it was 141%; in test [12] it was 107%. Moreover, the growth in test [13] is 107%; in test [14] it was 102%; in [15], 103%; in [16] it was 91.5%; in test [17] it was 97.7%.

Regarding `NC(=O)N/N=C/c1ccc(Br)o1`, the growth in [1] is 109%; in [2], 107%; in test [3], 98.7%; in [4], 111%; in test [5], 101%; in [6] it was 97.8%. Further, the growth in [7] is 113%; in test [8], 109%; in [9], 105%; in test [10], 91.4%; in test [11], 104%; in test [12], 113%. For the same compound, the growth was 114% in test [13]; 95.4% in test [14]; 105% in test [15]; 96.5% in test [16]; 108% in [17].

Take `C=CCCCCCCCCC(=O)[O][Sn]([CH2]CCC)([CH2]CCC)[CH2]CCC`: the growth was -27.3% (active) in [1]; -74.2% (active) in test [2]; -89.4% (active) in test [3]; -96.7% (active) in [4]; -98.8% (active) in [5]; -72.9% (active) in test [6]. Besides, the growth in test [7] is -97.9% (active); in test [8] it was -46.4% (active); in [9], -90.3% (active); in test [10], -71.5% (active); in test [11], -99.2% (active); in test [12] it was -86% (active). In addition, the growth in test [13] was -81.7% (active); in [14], -66.4% (active); in test [15], -95.8% (active); in test [16] it was -97.9% (active); in [17] it was -92.6% (active).

Turning to `COc1ccc(-c2csc(NC(=O)c3cc(OC)c(OC)c(OC)c3)n2)cc1`, the growth in [1] is 92.7%; in test [2] it was 97.2%; in [3], 103%; in test [4] it was 96.8%; in test [5], 101%; in test [6] it was 100%. Besides, the growth in [7] is 105%; in test [8], 96.4%; in [9], 115%; in test [10] it was 94.8%; in test [11], 106%; in test [12], 96.4%. In addition, the growth in [13] is 102%; in [14] it was 98.3%; in test [15] it was 106%; in test [16] it was 112%; in test [17] it was 108%.

For the compound `CCN(CC)c1ccc(CN(CC(=O)c2ccc(Cl)c(Cl)c2)Cc2ccccc2)cc1`, the growth is 101% in [1]; 100% in [2]; 104% in test [3]; 105% in [4]; 90% in test [5]; 107% in test [6]. The growth in test [7] is 99.2%; in test [8], 103%; in test [9], 105%; in test [10], 85.5%; in [11], 109%; in [12] it was 106%. Also, the growth in test [13] was 96%; in test [14] it was 95.5%; in [15], 104%; in [16], 107%; in test [17], 109%.

As for `COc1ccc2c3c(c(OCCCN(C)C)nc2c1)-c1ccc(Cl)cc1C3=O`, the growth in test [1] was -17.3% (active); in test [2] it was -38.6% (active); in [3], -43.3% (active); in test [4], -8.75% (active); in test [5], 55.5%; in test [6], 30.8%. Also, the growth in [7] was -46.4% (active); in test [8], 68.7%; in test [9] it was 7.12% (active); in [10], 72.7%; in test [11], 92.5%; in test [12], -7.72% (active). In addition, the growth in test [13] was -78.7% (active); in [14], -82.3% (active); in test [15] it was -90.9% (active); in test [16], -95.2% (active); in [17], -32.2% (active).
